Screening data as filed in PubChem.
Luciferase inh = blocks Photinus pyralis firefly luciferase activity; purified firefly luciferase, luminescence, 8 min; AID 411; Potency, µM (series often up to 57.1 µM), without a hit: at the highest dose activity change, negative = inhibition, actives largely listed as inhibitors; 2.2% of 72,000 active; further: nearly all actives have a fitted effect of over 40% in size
Target sequence (P08659 whole entry, looked up): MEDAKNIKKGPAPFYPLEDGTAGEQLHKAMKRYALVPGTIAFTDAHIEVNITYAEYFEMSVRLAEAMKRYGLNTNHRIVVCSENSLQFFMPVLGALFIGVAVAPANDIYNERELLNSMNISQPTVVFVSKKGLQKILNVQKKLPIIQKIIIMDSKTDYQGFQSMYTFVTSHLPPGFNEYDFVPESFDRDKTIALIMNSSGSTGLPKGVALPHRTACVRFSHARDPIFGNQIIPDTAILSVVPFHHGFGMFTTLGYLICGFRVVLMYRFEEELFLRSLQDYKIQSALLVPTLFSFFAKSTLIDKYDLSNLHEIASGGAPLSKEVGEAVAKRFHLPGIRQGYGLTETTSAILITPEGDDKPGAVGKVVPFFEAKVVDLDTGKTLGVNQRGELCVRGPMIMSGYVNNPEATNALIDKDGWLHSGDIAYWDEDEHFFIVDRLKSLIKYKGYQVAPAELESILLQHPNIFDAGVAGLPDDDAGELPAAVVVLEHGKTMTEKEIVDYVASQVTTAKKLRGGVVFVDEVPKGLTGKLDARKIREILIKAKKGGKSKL
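Firefly luciferase (PKLight detection mix) with 10 uM ATP in pH 7.2 imidazole buffer (KCl, MgCl2, Tween 20, BSA). Compounds tested across a concentration series (qHTS). Luminescence read after 8 min at ambient temperature.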
p53ts 39C kill = kills p53ts cells at the nonpermissive temperature; H1299-p53A138V viability at 39C, ATP luminescence, 24 h; Potency, µM (highest dose often 46.1 µM), for inactives: at the top dose activity change, negative = cell killing, hits mostly cytotoxic; 1.5% of 130,000 active; AID 902; further: nearly all actives have a fitted effect of over 55% in size
p53ts 32C kill = p53ts cell cytotoxicity, permissive temperature; H1299-p53A138V at 32C, ATP luminescence viability, 24 h; Potency, µM (highest dose often 46.1 µM), for the others: at the top dose activity change, negative = cytotoxicity, usual class: cytotoxic; 0.93% of 130,000 active;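 further: 0% = DMSO and -100% = full killing by reference compound; nearly all actives have a fitted effect of over 55% in size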
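Viability by ATPlite luminescence after 24 h compound treatment (up to 46 uM) at the permissive 32C. Cells are H1299 carrying p53 A138V. Scale runs from DMSO basal to 100 uM tamoxifen as full kill; AC50 from Hill fits.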
Starred values were filed as active, the others as inactive; ? = inconclusive; . = not tested or not shown; [ ] = another dose, or the depositor's remark. Sampled rows, rich in hits. Any-hit rate of the full collection: about 2.6%. The call rests on the fitted dose curve; in most records, active means well fitted curve in the direction sought with a large enough effect; inconclusive means small, poorly fitted or top-dose-only effect, or another doubt; inactive means no such curve, though single readings can be large; an effect the other way counts as inactive or inconclusive. Unless noted, on the % scale 0 is the no-effect control and ±100 the full control effect; potency means the concentration at half of the fitted maximal effect.

SMILES	Luciferase inh	p53ts 39C kill	p53ts 32C kill
Cn1c(=O)c2c(nc(NC3CCCCC3)n2Cc2ccccc2)n(C)c1=O	0%	26%	5µM*
O=C(CC1(O)C(=O)N(Cc2ccccc2)c2ccc(Br)cc21)c1ccccc1 (centres undefined)	.	16µM*	?
COCCn1c(SCC(=O)c2ccc3c(c2)OCCO3)nnc1-c1ccco1	-4%	10%	-5%
O=C(O)c1ccc(N[C@H](c2ccccc2)c2ccc3cccnc3c2O)cc1	2%[11.4 µM]	?	-9%[9.22 µM]
Cc1c(Cl)cccc1NS(=O)(=O)c1ccc(NS(=O)(=O)c2ccc3c(c2)OCCO3)cc1	.	-9%	13%
Cc1cc2nc(SC(C)C(=O)O)[nH]c2cc1C (centres undefined)	10µM*	-28%	-28%
O=C(O)c1cn(C2CC2)c2cc(N3CCNCC3)c(F)cc2c1=O	3%[25.5 µM]	.	.
CCN(Cc1nc(-c2ccc(OC)c(OC)c2)no1)S(=O)(=O)c1ccc(OC)cc1	.	-22%	7%
Cc1cc(C)c2sc(N(Cc3cccnc3)C(=O)CCOc3ccccc3)nc2c1	.	-17%	-7%
Cc1cccc(/N=C/c2c(O)[nH]c3ccccc23)n1	4µM*	?	?
CCOC(=O)C1CCCN(C(=O)c2cc(Nc3ccc(OC)c(OC)c3)nc3ccccc23)C1 (centres undefined)	16µM*	?	?
Cn1cccc1C(=O)Nc1nc(-c2ccccn2)cs1	20µM*	?	-27%
COc1ccc(-c2nc(=S)[nH][nH]2)cc1	-2%	-6%	-13%
C[C@H](Cc1ccc(O)c(O)c1)[C@@H](C)Cc1ccc(O)c(O)c1	-3%[11.4 µM]	20µM*	?
CCn1cc(C(=O)Nc2ccc3c(c2)OCCO3)c2cc(OC)c(OC)cc2c1=O	-3%	0%	5%
CSc1nc2sc3c(c2c(=O)n1-c1ccccc1C)CCCC3	.	17%	9%
CCCCOc1ccccc1CC1C(=O)Nc2ccc(Br)cc21 (centres undefined)	.	13µM*	?
COc1ccc(NC(=O)c2c(NCc3ccc(OC)c(OC)c3OC)sc3c2CCC3)c(OC)c1	.	12%	-4%
COc1ccc(CNCCC(c2ccc3c(c2)OCO3)c2ccccc2OC)cc1 (centres undefined)	.	16µM*	?
CCN(CC)CCCNC(=O)c1cc2c(-c3ccc(Cl)cc3)nn(C)c2s1	4%	-19%	-4%
CC(C)CCNC(=O)C1CCN(c2nc3ccccc3o2)CC1	5%	-7%	-6%
Cc1ccccc1CN1C(=O)c2ccccc2S(=O)c2ccc(C(=O)NC3CCC(C)CC3)cc21 (centres undefined)	.	-7%	13%
COc1cccc(C=NC=Nc2cccc(OC)c2)c1	0%	-12%	-23%
COc1ccc(-c2nc3cnc(N4CCN(C)CC4)nc3n(-c3ccc(OC)cc3)c2=O)cc1	1%[11.4 µM]	-4%	-6%
Cc1ccc(C2=Nc3ccccc3N(CC(=O)NCc3ccc(F)cc3)C(=O)C2)cc1C	.	10µM*	-14%
SMILES	Luciferase inh	p53ts 39C kill	p53ts 32C kill
CCCCN(C)CCCNC(=O)Cn1ncc2c3ccccc3n(Cc3ccccc3)c2c1=O	.	-13%	0%
Cc1csc2nc(-c3cccc(NC(=O)c4ccccc4F)c3)cn12	.	6.3µM*	?
Cc1c(Cl)cccc1NC(=O)CC(c1cccs1)N1Cc2ccccc2C1=O (centres undefined)	.	-23%	4%
Cc1cc(=O)oc2c(OS(C)(=O)=O)c(OS(C)(=O)=O)ccc12	2%[11.4 µM]	3%[9.22 µM]	4%[9.22 µM]
Cc1ccccc1-c1nc2sc3c(c2c(=O)o1)CCC3	.	29%	-8%
CCOc1ccc(NC(=O)C(C)n2c(=O)cc(C)c3c(C)nn(-c4ccccc4)c32)cc1 (centres undefined)	.	-25%	-2%
CCOC(=O)C1CCCN(C(=O)c2cc3c(Cl)nc4ccccc4c3s2)C1 (centres undefined)	.	-14%	0%
CC(C)Oc1cccc(C(=O)Nc2ccc(CN3CCOCC3)cc2)c1	?	-20%	-16%
Cc1cc(C(=O)COc2cccc(-n3cnnn3)c2)c(C)n1-c1ccccc1	13µM*	?	-20%
COc1ccc(NC(=O)c2ccc(-c3ccc(-c4noc(C)n4)cc3C)cc2)cc1N1CCN(C)CC1	-4%	20µM*	?
CCS(=O)(=O)CCSc1nc2ccccc2s1	1%	8%	5%
O=S(=O)(Nc1ccc(Cl)cc1Cl)c1cc(Cl)ccc1Cl	.	-26%	2%
CCc1nnc(NC(=O)CSc2nc3c(cc2C#N)CCCC3)s1	?	1.6µM*	0.79µM*
CCc1nnc(NC(=O)Nc2ccccc2OC)s1	-3%	-6%	13%
Cc1cc(N)n2ncc(-c3ccccc3)c2n1	25µM*	10µM*	?
